According to the supplement of paper PMC12669032:
A number with no mark means an inactive call.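 Rule for the calls: active = AUC reduced over 20% with Padj below 0.05 in at least 2 of 3 replicates; inactive = otherwise.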

Test system: Roseburia intestinalis
Assay: growth AUC relative to DMSO control (median of replicates) (fraction); higher = more growth (less inhibition), active = hit call of the paper
Details: 20 µM; 24 h
Procedure, shortened: (§1)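 Hourly OD600 readings over 24 h tracked anaerobic gut bacterial monocultures grown at 37 °C in mGAM from OD600 0.05 with 20 µM compound (1% DMSO). After the minimum OD was set to 0, area under the growth curve was normalised to the plate median of solvent-only wells, or to row and column medians on the industrial chemical plate. Values are medians of three biological replicates grown on separate days.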

SMILES | growth AUC
COC(=O)C(C)Oc1ccc(Oc2ccc(Cl)cc2Cl)cc1 (stereo not drawn) | 0.984
CCCCN(CCCC)N=O | 1
CNC(=O)c1cc(C#N)cc(C)c1NC(=O)c1cc(Br)nn1-c1ncccc1Cl | 0.961
O=C(NC(=O)c1c(F)cccc1F)Nc1ccc(Cl)cc1 | 0.983
CCOP(=O)(OCC)OCC | 1.07
ClC1=C(Cl)C2(Cl)C3COCC3C1(Cl)C2(Cl)Cl (stereo not drawn) | 1.08
CCOP(=S)(Oc1cnc(C(C)(C)C)nc1)OC(C)C (stereo not drawn) | 1.01
c1ccc(-c2ccccc2)cc1 | 1.02
O=C(NC(=O)c1c(F)cccc1F)Nc1ccc(OC(F)(F)C(F)OC(F)(F)F)c(Cl)c1 (stereo not drawn) | 1.06
O=C(O)C(F)(F)C(F)(F)C(F)(F)C(F)(F)C(F)(F)C(F)(F)C(F)(F)F | 1
COC(=O)c1sccc1S(=O)(=O)NC(=O)Nc1nc(C)nc(OC)n1 | 0.947
O=S1OCC2C(CO1)C1(Cl)C(Cl)=C(Cl)C2(Cl)C1(Cl)Cl (stereo not drawn) | 0.988
C#CCOc1ccc(CCNC(=O)C(OCC#C)c2ccc(Cl)cc2)cc1OC (stereo not drawn) | 0.959
C[C@@H](Oc1ccc(Oc2nc3ccc(Cl)cc3o2)cc1)C(=O)O | 1.04
COP(=S)(OC)Oc1cc(Cl)c(Br)cc1Cl | 1.03
CCN(CC)C(=S)[S-].O.O.O.[Na+] | 0.894
CC1(C(=O)Nc2ccc(O)c(Cl)c2Cl)CCCCC1 | 0.86
CC1(C)[C@H](C(=O)O[C@H](C#N)c2cccc(Oc3ccccc3)c2)[C@@H]1/C=C\C(=O)OC(C(F)(F)F)C(F)(F)F | 0.962
C#CCOS(=O)OC1CCCCC1Oc1ccc(C(C)(C)C)cc1 (mixture of isomers) | 0.956
ClC1=C(Cl)C2(Cl)C(CBr)CC1(Cl)C2(Cl)Cl (stereo not drawn) | 0.993
Oc1ccc(Cl)cc1Cl | 0.907

Test system: Streptococcus salivarius
Assay: as above
Details: 20 µM; 24 h
Procedure, shortened: as §1

SMILES | growth AUC
CCCSP(=O)(OCC)SCCC | 0.984
Cc1cc(C2CC2)nc(Nc2ccccc2)n1 | 1.03
CNC(=O)/C(=N/OC)c1ccccc1Oc1ccccc1 | 0.989
CC1(C)[C@H](C=C(Cl)Cl)[C@H]1C(=O)OCc1c(F)c(F)cc(F)c1F | 1.02
COc1nc(C)nc(NC(=O)NS(=O)(=O)c2ccccc2CCC(F)(F)F)n1 | 0.989
CCN(CC)c1nc(C)cc(OP(=S)(OC)OC)n1 | 0.975
CCOC(=O)CCN(Cc1ccccc1)SN(C)C(=O)O/N=C(/C)SC | 0.976
COc1cc(OC)n2nc(S(=O)(=O)Nc3c(Cl)ccc(C)c3Cl)nc2n1 | 0.954
O=P(OCCCl)(OCCCl)OCCCl | 1.03
Clc1cc(Cl)c(Cl)cc1Cl | 0.935
C=CC(N)=O | 1.01
CNC(=O)Oc1cc(C)cc(C(C)C)c1 | 0.935
O=C(O)COc1cc(Cl)c(Cl)cc1Cl | 1.02
CN(C(=O)COc1nc2ccccc2s1)c1ccccc1 | 1
CC1(C)C(C(=O)OC(C#N)c2cccc(Oc3ccccc3)c2)C1(C)C (stereo not drawn) | 0.957
CCCCN(CC)c1c([N+](=O)[O-])cc(C(F)(F)F)cc1[N+](=O)[O-] | 1.03
COC(=O)C(C)Oc1ccc(Oc2ccc(Cl)cc2Cl)cc1 (stereo not drawn) | 0.984
CCCCN(CCCC)N=O | 1.01
CNC(=O)c1cc(C#N)cc(C)c1NC(=O)c1cc(Br)nn1-c1ncccc1Cl | 1.04

SMILES | growth AUC
O=C(NC(=O)c1c(F)cccc1F)Nc1ccc(Cl)cc1 | 0.992
CCOP(=O)(OCC)OCC | 0.994
ClC1=C(Cl)C2(Cl)C3COCC3C1(Cl)C2(Cl)Cl (stereo not drawn) | 0.915
CCOP(=S)(Oc1cnc(C(C)(C)C)nc1)OC(C)C (stereo not drawn) | 0.994
c1ccc(-c2ccccc2)cc1 | 0.993
O=C(NC(=O)c1c(F)cccc1F)Nc1ccc(OC(F)(F)C(F)OC(F)(F)F)c(Cl)c1 (stereo not drawn) | 1.01
O=C(O)C(F)(F)C(F)(F)C(F)(F)C(F)(F)C(F)(F)C(F)(F)C(F)(F)F | 1.01
COC(=O)c1sccc1S(=O)(=O)NC(=O)Nc1nc(C)nc(OC)n1 | 0.859
O=S1OCC2C(CO1)C1(Cl)C(Cl)=C(Cl)C2(Cl)C1(Cl)Cl (stereo not drawn) | 0.977
C#CCOc1ccc(CCNC(=O)C(OCC#C)c2ccc(Cl)cc2)cc1OC (stereo not drawn) | 0.984
C[C@@H](Oc1ccc(Oc2nc3ccc(Cl)cc3o2)cc1)C(=O)O | 0.925
COP(=S)(OC)Oc1cc(Cl)c(Br)cc1Cl | 0.995
CCN(CC)C(=S)[S-].O.O.O.[Na+] | 1.03
CC1(C(=O)Nc2ccc(O)c(Cl)c2Cl)CCCCC1 | 0.967
CC1(C)[C@H](C(=O)O[C@H](C#N)c2cccc(Oc3ccccc3)c2)[C@@H]1/C=C\C(=O)OC(C(F)(F)F)C(F)(F)F | 1.07
C#CCOS(=O)OC1CCCCC1Oc1ccc(C(C)(C)C)cc1 (mixture of isomers) | 1.03
ClC1=C(Cl)C2(Cl)C(CBr)CC1(Cl)C2(Cl)Cl (stereo not drawn) | 1.03
Oc1ccc(Cl)cc1Cl | 0.901
